# Source: PubChem
# Gal4-VP16 FLuc: Gal4-VP16 reporter inhibition counter-screen. Drosophila S2 Gal4-VP16 UAS-luciferase, luminescence, 20 h. Potency, µM (series often up to 53.6 µM), actives largely listed as inhibitors. 310,000 tested, 3.5% active. AID 2546;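 further: Gal4-VP16 expression switched on by copper sulfate through the metallothionein promoter; nearly all actives have a fitted effect of over 50% in size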
# RORgamma inh: ROR gamma (mouse) transcription inhibition; P51450; Drosophila S2 Gal4-RORgamma UAS-luciferase reporter, 20 h; Potency, µM (top dose mostly 53.6 µM), most hits filed as inhibitors; 310,000 tested, 5.4% active; AID 2551; further: nearly all actives have a fitted effect of over 60% in size
# Target sequence (P51450 whole entry, looked up, the tested form may be a part): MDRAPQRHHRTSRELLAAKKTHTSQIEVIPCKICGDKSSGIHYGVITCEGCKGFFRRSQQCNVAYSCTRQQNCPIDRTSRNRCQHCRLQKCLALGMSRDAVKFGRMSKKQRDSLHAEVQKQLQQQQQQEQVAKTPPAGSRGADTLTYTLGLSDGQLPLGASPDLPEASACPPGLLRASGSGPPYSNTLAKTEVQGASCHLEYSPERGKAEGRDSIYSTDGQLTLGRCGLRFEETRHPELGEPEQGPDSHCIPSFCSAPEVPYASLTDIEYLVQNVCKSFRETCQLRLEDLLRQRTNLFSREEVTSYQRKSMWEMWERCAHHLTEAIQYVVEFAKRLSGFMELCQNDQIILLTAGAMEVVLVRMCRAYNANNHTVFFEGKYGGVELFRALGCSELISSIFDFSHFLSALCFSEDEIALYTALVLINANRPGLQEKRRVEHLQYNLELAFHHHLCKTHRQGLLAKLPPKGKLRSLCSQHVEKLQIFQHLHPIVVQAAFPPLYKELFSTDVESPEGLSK
#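 Luminescence from a UAS-regulated Photinus luciferase reporter in stably transfected Drosophila Schneider cells is measured; decreased signal marks ROR gamma inhibition. Fusion expression is induced by 700 uM copper sulfate for 20 hr.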
# Luc counter: counter-screen: inhibitors of Kinase-Glo firefly luciferase | Q27757 | Kinase-Glo luciferase, ATP luminescence, 8 min | Potency, µM (series often up to 38.3 µM), usual class: inhibitors | 200,000 tested, 0.28% active; further: nearly all actives have a fitted effect of over 60% in size
#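 Compounds were added to a substrate mix at pH 7.2 (50 mM imidazole, 10 uM ATP, within the enzyme's linear range), followed by Kinase-Glo detection reagent; luminescence was measured after 8 minutes at ambient temperature.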
# Hits are given with their value; . = inactive; ? = inconclusive; / = not tested or not shown; [ ] = dose if it differs, or a comment. An excerpt weighted towards active compounds, which were near 6.2% of everything screened. The call rests on the fitted dose curve; in most records, active means well fitted curve in the direction sought with a large enough effect; inconclusive means small, poorly fitted or top-dose-only effect, or another doubt; inactive means no such curve, though single readings can be large; an effect the other way counts as inactive or inconclusive.
SMILES,Gal4-VP16 FLuc,RORgamma inh,Luc counter
O=C1c2ccccc2NC2(CCCCC2)N1N=C1CCCCC1,.,.,.
COc1ccc(C(=O)Nn2c(SCC(=O)NC3CCCC3)nc3ccccc3c2=O)cc1,?,?,.
CC(NC(=O)c1sc2cc([N+](=O)[O-])ccc2c1Cl)C(C)(C)C (stereo unspecified),12.6µM,?,/
CC(C)COc1ccc(-c2cc(C(=O)NN)[nH]n2)cc1,?,13µM,.
COc1ccc(NC(=O)c2cc(-c3ccccc3)nc3c2c(C)nn3-c2ccccc2)c(OC)c1,.,.,.
CCCCCC/C=C/c1ccc(C2C3C=CCC(C)C3C(=O)N2Cc2ccccc2)c(F)c1 (stereo unspecified),.,.,/
CN(Cc1nc(Cc2ccccc2F)no1)[C@@H]1CS(=O)(=O)C[C@H]1O,.,.,.
CC(C)(C)c1cc(Cl)c(O)c(NC(=S)NC(=O)c2cccnc2)c1,0.89µM,0.16µM,.
N[C@@H]1CCN(O)C1=O,.,.,.
Cc1ccc2c(c1)N(CC(=O)NCC(C)c1ccccc1)C(=O)c1cccnc1O2 (stereo unspecified),.,.,/
CC(C)c1ccc2c(c1)CC[C@@H]1[C@@](C)(CN)CCC[C@]21C,.,.,.
O=C(Nc1nc2ccccc2[nH]1)NC1CCCCC1,?,11µM,/
Cc1nn(C)c(C(=O)NC(=S)Nc2ccccc2Br)c1Cl,14µM,8.9µM,/
Cc1cccc(OCC(=O)NCC(=O)N/N=C/c2cc(Br)cc(Br)c2O)c1,6.31µM,2µM,/
Cc1ccc(CNC(=O)[C@]2(C(F)(F)F)C[C@H](CCc3ccccc3)CCCO2)o1,.,.,/
N#Cc1c(Cl)nc(N/N=C/c2ccccc2)c(Cl)c1Cl,5.01µM,8.91µM,.
CCOc1ccc2nc(N(CCCN(C)C)C(=O)c3ccc4c(c3)CCCC4)sc2c1,.,.,/
O=C(Nc1ccccc1)N1CC2(CCN(C(=O)c3cccc(F)c3)CC2)C1,.,.,.
COc1cc2c(cc1OC)C1C(=O)c3ccc4c(c3OC1CO2)C=CC(C)(C)O4 (stereo unspecified),0.126µM,?,.
CCOC(=O)c1ccc(NC(=O)c2nc(S(=O)(=O)Cc3ccccc3)ncc2Cl)cc1,4.5µM,7.9µM,/
Cc1ccccc1CC1S/C(=N/N=C/c2ccco2)NC1=O (stereo unspecified),2µM,0.45µM,/
COc1ccc(CCC(=O)NNC(=O)Nc2ccc(C(C)C)cc2)cc1,.,.,/
Cc1nn(-c2ccccc2)cc1C(=S)Nc1ccccc1,.,11µM,.
Cn1cc(C(=O)c2ccc(Cl)cc2Cl)cc1C(=O)O,.,.,.
CC(=O)N1N=C(c2cccc([N+](=O)[O-])c2)OC1c1ccc(Br)cc1 (stereo unspecified),.,.,/
SMILES,Gal4-VP16 FLuc,RORgamma inh,Luc counter
Cc1cccc(/C(N)=N/OC(=O)c2ccncc2)c1,?,7.1µM,/
O=C(CCc1ccccc1)N1N=C(c2ccncc2)CC1(O)C(F)(F)F (stereo unspecified),.,.,.
COc1ccc(Br)cc1S(=O)(=O)NNC(=O)c1c(C)nc2ccccn12,.,.,.
COCCNC(=O)CN(Cc1cccs1)C(=O)CCC(=O)Nc1nccs1,.,?,.
COc1ccccc1CNc1ccnc(-c2ccccc2OC)n1,.,.,/
COc1ccc(-c2nc3ccc(N4CCN(C)CC4)cc3c(=O)[nH]2)cc1,.,.,.
COc1ccc(CCNC(=O)Cc2ccc([N+](=O)[O-])cc2)cc1OC,.,?,/
C=CCN(CC=C)S(=O)(=O)c1ccc(NC(=S)NC(=O)Cc2ccc(OC)cc2)cc1,?,7.1µM,.
COc1ccc(O[C@H]2C=C[C@@H](c3ccccc3)O[C@H]2CO/N=C(/C)CCC(=O)OC[C@@H]2O[C@H](c3ccccc3)C=C[C@@H]2Oc2ccc(OC)cc2)cc1,.[10 µM],.[10 µM],/
C[C@H](N)c1nnc(SCC(N)=O)o1,.,.,/
Cn1cccc1C(=O)NCCc1ccc(Cl)cc1,.,?,/
N#CCCn1c(=O)c(-c2cccs2)nc2cnc(Oc3ccccc3)nc21,.,.,.
O=C(NCCc1ccccc1)c1ccccc1Cl,7.94µM,8.91µM,/
CCOC(=O)Nc1ccccc1C(=O)N1CCOCC1,.,.,.
